Screening results deposited in PubChem by several laboratories.
Rows were chosen to be rich in hits. Some 12% of all compounds tested hit in one or more screens of this group.
ROMK mod – modulators of human ROMK potassium channel. P48048. Tet-inducible ROMK, thallium flux fluorescence; actives lie on both sides. B-score at 10 µM. actives 2% (n = 130,000);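 active = signal ratio slope over the read window, or its plate-corrected B-score, at least 3 SD from the plate mean, either direction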;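 note: B-score of the F/F0 ratio slope over 7 to 12 s after thallium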
Cl transport mod – KCC2 (human) Cl- transport modulation; Q9H2X9; B-score of Tl+ flux slope (higher = more flux/activation; lower = inhibition) at 10 µM; KCC2 cells, thallium flux FluoZin-2 fluorescence; AID 1456; actives 2.2% (n = 190,000);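 active = thallium flux slope and its plate-corrected score both differing from the plate sample mean at a set confidence after two filtering rounds, in either direction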;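 note: slope of fluorescence scaled to starting intensity during 10 to 20 s after thallium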
Calpain2 inh – blocks pig calpain II enzyme activity. purified calpain II, fluorogenic peptide substrate, 30 min. inhibition, % at 16 µM. actives 0.37% (n = 220,000). AID 1236;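 active = inhibition above about 50%, limit read from the data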
WT yeast gro inh – growth inhibition of WT yeast, mitochondrial fusion screen. mitochondrial fusion phenotypic screen, WT strain. inhibition, % at 10 µM. actives 2.1% (n = 190,000). AID 1362; in the data active = inhibition above about 58%; tested in S. cerevisiae
Lmaj promast – inhibitors of Leishmania major promastigote growth; Leishmania major promastigotes, resazurin fluorescence viability; inhibition, % at 10 µM; actives 9% (n = 200,000); AID 1063; in the data active = inhibition above about 50%;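 note: promastigotes grown with compound for 44 hours at 28 °C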
KCC2 sec1 – KCC2 (human) modulation, secondary assay; shares compounds with Cl transport mod; HEK293-KCC2, thallium flux, FluoZin2 fluorescence; stronger effect = higher value; normalised thallium flux (F/F0 slope) at 10 µM; actives 15% (n = 3,700); AID 1713;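 active = thallium flux slope above the same plate's solvent-only control mean plus 3 SD; inconclusive = the two replicate wells disagree; inactive = no significant difference from solvent-only control wells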
KCC2 bumet counter – bumetanide-insensitive thallium flux in KCC2 cells with ouabain, counter-screen | shares compounds with Cl transport mod | HEK293-KCC2 + bumetanide/ouabain, thallium flux FluoZin2; stronger effect = higher value | normalized thallium flux at 10 µM | actives 49% (n = 3,700) | AID 1714;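 active = thallium entry rate above the same plate's blocked-transporter control wells by more than 3 SD; inconclusive = the two repeat wells disagree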;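 note: raw slope of fluorescence over initial fluorescence between 10 and 20 s after thallium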
KCC2 secondary2 – confirmation of human KCC2 transport modulators | shares compounds with Cl transport mod | HEK293-KCC2, thallium flux FluoZin2 fluorescence; actives lie on both sides; F/F0 rise rate, 10–20 s post-thallium | normalized thallium flux at 10 µM | actives 23% (n = 3,700);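 active = thallium flux slope more than 3 SD above or below the plate's solvent-only control mean, mostly below; inconclusive = the two repeat wells disagreed; inactive = no significant shift from solvent-only controls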
HEK counter1 – counter-screen for KCC2 modulators: effect in parental HEK293 cells; thallium flux FluoZin2, ouabain; baseline-ratio fluorescence slope, 10–20 s after thallium; shares compounds with Cl transport mod; AID 1716; actives 46% (n = 3,700); thallium flux rate (normalised fluorescence) at 10 µM;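 active = thallium flux rate significantly above the same plate's solvent-only control wells, beyond their mean plus 3 SD; inconclusive = the two replicate wells gave conflicting results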
KCC2 ouabain – KCC2 (human) modulation, ouabain retest | shares compounds with Cl transport mod | HEK293-KCC2, thallium flux FluoZin2 fluorescence; bidirectional: low = inhibitor, high = activator | raw Tl+ flux slope (below DMSO = inhibition, above = activation) at 10 µM | actives 48% (n = 3,700);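 active = thallium flux slope beyond 3 SD from same-plate DMSO control mean in most replicates, usually higher, sometimes lower; inconclusive = repeat tests gave conflicting results; inactive = no significant difference from controls in most replicates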;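 note: slope of initial-normalized fluorescence between seconds 10 and 20 after thallium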
HEK counter2 – parental HEK flux effect, counter-screen 2 | actives 33% (n = 3,700) | HEK293 parental, thallium flux FluoZin-2 fluorescence slope | shares compounds with Cl transport mod | thallium flux slope at 10 µM;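 active = thallium flux slope above the same plate's solvent-control mean plus 3 SD in both duplicate wells; inconclusive = duplicate wells that disagreed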;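 note: run without ouabain in cells lacking the KCC2 cotransporter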
Numbers stand for hits; n = inactive; u = inconclusive; x = no result shown.

SMILES	ROMK mod	Cl transport mod	Calpain2 inh	WT yeast gro inh	Lmaj promast	KCC2 sec1	KCC2 bumet counter	KCC2 secondary2	HEK counter1	KCC2 ouabain	HEK counter2
Cc1ccc(CCNC(=O)C2CCC(CNc3c(N4CCCC4)c(=O)c3=O)CC2)cc1 (configuration not stated)	x	x	n	n	n	n	u	n	u	n	n
O=C1c2ccc(Oc3cccc([N+](=O)[O-])c3)cc2C(=O)N1c1ccccn1	n	n	n	n	n	x	x	x	x	x	x
CN(C)c1nc(N)c([N+](=O)[O-])c(NCC2CCCO2)n1 (configuration not stated)	x	n	n	x	x	x	x	x	x	x	x
O=C(CN1CCN(c2ccccn2)CC1)Nc1ccc(Cl)c(C(F)(F)F)c1	x	n	n	n	n	x	x	x	x	x	x
Brc1ccc(CSc2nnc(-c3ccccn3)n2Cc2ccco2)cc1	n	x	n	n	n	n	u	u	0.00454	u	0.00734
COCn1c(-c2ccc(OC)cc2)nc2ccccc21	x	n	n	n	n	x	x	x	x	x	x
CC1CCCC/C1=N\NC(=S)Nc1ccccc1 (configuration not stated)	n	9.47	n	n	n	0.0132	0.0525	n	0.0188	0.0478	0.013
CC1CCC/C(=N\NC(=S)Nc2ccccc2)C1 (configuration not stated)	n	14.8	n	n	n	0.0144	0.0494	n	0.0177	0.0353	0.0118
CCCc1nnc(SCC(=O)N2CCOCC2)n1CCCOC	x	8	n	n	n	n	n	n	n	n	n
Cc1cccc(NC(=S)NNC(=S)NC2CCCCC2)c1C	n	3.99	n	n	n	n	0.0123	n	0.0094	u	n
COc1cccc(CNC(=O)Cn2cccc2)c1	n	9.55	n	n	n	n	n	n	n	n	n
Cc1cc2nnc(SCC(=O)Nc3cc(S(=O)(=O)N4CCOCC4)ccc3Cl)n2c2ccccc12	x	-4.7	n	n	n	n	u	0.024	0.0057	0.013	0.0082
Cc1cccc(NC(=O)CSc2nnc(CSc3nc(C)cc(C)n3)o2)c1	x	n	n	n	n	x	x	x	x	x	x
S=C(Nc1ccccc1Cl)NC1CCCCCC1	n	n	n	n	n	x	x	x	x	x	x
Cc1cccn2cc(-c3cccc(NC(=O)c4cccs4)c3)nc12	n	n	n	n	n	x	x	x	x	x	x
CCOc1ccc(-c2ccc(SCC(=O)Nc3nnc(CC)s3)nn2)cc1	n	4.04	n	n	n	n	0.00775	n	0.0102	u	0.0131
CSc1cc(/C=N/O)c(SC)s1	n	n	n	n	n	x	x	x	x	x	x
CCc1cccc(CC)c1NC(=S)NCCc1c(C)[nH]c2ccccc12	n	-3.75	n	68.1	n	n	u	n	u	n	n
COc1ccc(C(=O)Nc2ccc(N3CCN(Cc4ccccc4)CC3)cc2)cc1	n	n	n	n	n	x	x	x	x	x	x
COc1cc2[nH]c(=O)n(CCCCCC(=O)NCCc3c[nH]c4ccccc34)c(=O)c2cc1OC	n	n	n	n	n	x	x	x	x	x	x
Cc1ccc2nc(/C(C#N)=C\c3ccc(Oc4ccc(C(F)(F)F)cc4[N+](=O)[O-])cc3)[nH]c2c1	x	n	n	n	n	x	x	x	x	x	x
Cc1nnc(Nc2ccc(Cl)c(C(F)(F)F)c2)[nH]c1=O	n	n	n	n	n	x	x	x	x	x	x
O=C(OCn1ncc(Cl)c(Cl)c1=O)c1ccc(F)cc1	x	-4.1	n	n	98	n	u	0.026	n	u	n
Cc1cc(C)cc(OCC(=O)N(Cc2ccc(N(C)C)cc2)C2CCS(=O)(=O)C2)c1 (configuration not stated)	x	n	n	x	x	x	x	x	x	x	x
Cc1cc(OCC(=O)c2cccc(C(F)(F)F)c2)n2cnnc2n1	x	n	n	x	x	x	x	x	x	x	x
